These results are taken from PubChem BioAssay (NCI).

A short description of assay [1]: NCI Yeast Anticancer Drug Screen. Data for the rad50 strain (AID 155).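 Further: 0% = growth of vehicle-only cultures of the same strain.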 Conditions: S. cerevisiae rad50 strain growth inhibition, active compounds read high. An outline of the steps: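 Relative growth inhibition (compound vs vehicle) was measured in yeast with a defined repair-gene alteration.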
Assay [2] is described as follows: NCI Yeast Anticancer Drug Screen. Data for the mec2-1 strain (AID 157). Conditions: S. cerevisiae mec2-1 strain, active compounds read high. An outline of the steps: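 Yeast mec2-1 mutant treated with compound. Readout: growth inhibition vs vehicle controls.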
Assay [3] is described as follows: NCI Yeast Anticancer Drug Screen. Data for the sgs1 mgt1 strain (AID 161).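 Further: 0% = growth of cultures given vehicle only.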 As to conditions: S. cerevisiae sgs1 mgt1 strain, active compounds read high. An outline of the steps: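 Genetically altered yeast, compound exposure, growth inhibition relative to vehicle.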
A short description of assay [4]: NCI Yeast Anticancer Drug Screen. Data for the cln2 rad14 strain (AID 165).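 Further: 0% = growth equal to vehicle treated cultures.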 As to conditions: S. cerevisiae cln2 rad14 strain, active compounds read high. The method in brief: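 cln2 rad14 yeast strain; compound exposure; growth inhibition read vs vehicle controls.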
A short description of assay [5]: NCI Yeast Anticancer Drug Screen. Data for the bub3 strain (AID 167). Conditions: S. cerevisiae bub3 mutant strain, active compounds read high. The method in brief:
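Screening used yeast with an engineered genetic alteration affecting cell cycle control. Compound-exposed cultures were compared with vehicle cultures, and reduced growth was taken as inhibition.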

The nature of assay [6]: NCI Yeast Anticancer Drug Screen. Data for the mlh1 rad18 strain (AID 175). As to conditions: S. cerevisiae mlh1 rad18 strain growth inhibition, active compounds read high. An outline of the steps:
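Yeast w/ defined DNA-repair lesions; compound exposure; growth vs vehicle controls → % inhibition.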

Setting [7] is: at 5.0 µM (retest, dose inferred, filed as 0.5).
The mark [8] stands for this setting: at 50.0 µM (retest, dose inferred, filed as 5.0).

Each structure is given as a SMILES string. Compounds without any hit were thinned out: in the full panel of roughly 79,000, 15% have a hit. Values without a mark were called inactive. Active and inactive are the calls of the source. No stated cut-off is given here; in the data, active means growth inhibition above about 70%; inactive means the rest.

Consider `O/N=C1/C(=C/c2ccc(Cl)c(Cl)c2)CCCC1C(NO)c1ccc(Cl)c(Cl)c1` (stereo not given), for which the growth inhibition in assay [1] (setting [7]) was 17%; in assay [1] (setting [8]), 96% (active); in assay [1] (at 50.0 µM), 64%; in assay [2] (setting [7]), -1%; in assay [2] (setting [8]), 98% (active); in assay [2] (at 50.0 µM), 1.9%. Also, the growth inhibition in assay [3] (setting [7]) is 2%; in assay [3] (setting [8]), 96% (active); in assay [3] (at 50.0 µM) it was 25.2%; in assay [4] (setting [7]) it was -6%; in assay [4] (setting [8]) it was 97% (active); in assay [4] (at 50.0 µM) it was -14.8%. The growth inhibition is -1% in assay [5] (setting [7]); 96% (active) in assay [5] (setting [8]); 21.6% in assay [5] (at 50.0 µM); 1% in assay [6] (setting [7]); 97% (active) in assay [6] (setting [8]); 79% (active) in assay [6] (at 50.0 µM).
For the molecule `C/C=C\C(/C=C/C)(C(=O)OCCN(C)C)C(/C=C\C)(/C=C/C)C(=O)OCCN(C)C` (stereo not given), the growth inhibition in assay [1] (setting [7]) is 5%; in assay [1] (setting [8]), 97% (active); in assay [1] (at 50.0 µM) it was 98% (active); in assay [2] (setting [7]), 2%; in assay [2] (setting [8]), 97% (active); in assay [2] (at 50.0 µM), 96.8% (active). The growth inhibition in assay [3] (setting [7]) was 5%; in assay [3] (setting [8]) it was 96% (active); in assay [3] (at 50.0 µM), 95.8% (active); in assay [4] (setting [7]), 2%; in assay [4] (setting [8]), 97% (active); in assay [4] (at 50.0 µM), 96.5% (active). In addition, the growth inhibition in assay [5] (setting [7]) was 2%; in assay [5] (setting [8]), 95% (active); in assay [5] (at 50.0 µM) it was 95.4% (active); in assay [6] (setting [7]), 3%; in assay [6] (setting [8]), 97% (active); in assay [6] (at 50.0 µM), 97% (active).
Turning to `CN1N=C2c3ccccc3CC[C@H]2C1c1cccc(O)c1` (stereo not given in full), the growth inhibition in assay [1] (setting [7]) is -36%; in assay [1] (setting [8]), 65%; in assay [1] (at 50.0 µM), 52.7%; in assay [2] (setting [7]), 5%; in assay [2] (setting [8]), 34%; in assay [2] (at 50.0 µM) it was 23.4%. Moreover, the growth inhibition was -16% in assay [3] (setting [7]); 88% (active) in assay [3] (setting [8]); 69.2% in assay [3] (at 50.0 µM); 24% in assay [4] (setting [7]); 83% (active) in assay [4] (setting [8]); 43.8% in assay [4] (at 50.0 µM). In addition, the growth inhibition in assay [5] (setting [7]) was 21%; in assay [5] (setting [8]), 78% (active); in assay [5] (at 50.0 µM), 67.2%; in assay [6] (setting [7]), -16%; in assay [6] (setting [8]), 82% (active); in assay [6] (at 50.0 µM), 35.9%.
As for `CCC(=O)OC1=C(Br)C(=O)c2ccccc2C1=O`, the growth inhibition in assay [1] (setting [7]) is 14%; in assay [1] (setting [8]), 85% (active); in assay [1] (at 50.0 µM), 89.6% (active); in assay [2] (setting [7]) it was 17%; in assay [2] (setting [8]), 94% (active); in assay [2] (at 50.0 µM), 57.4%. In addition, the growth inhibition in assay [3] (setting [7]) was 25%; in assay [3] (setting [8]), 68%; in assay [3] (at 50.0 µM), 80.3% (active); in assay [4] (setting [7]), 4%; in assay [4] (setting [8]), 68%; in assay [4] (at 50.0 µM) it was 1.15%. The growth inhibition in assay [5] (setting [7]) was 18%; in assay [5] (setting [8]) it was 96% (active); in assay [5] (at 50.0 µM), 18.9%; in assay [6] (setting [7]), 38%; in assay [6] (setting [8]) it was 85% (active); in assay [6] (at 50.0 µM) it was 76.6% (active).
For the molecule `O=C1C=CC(=O)N1c1ccc2c(c1)Cc1cc(Cl)ccc1-2`, the growth inhibition in assay [1] (setting [7]) was -48%; in assay [1] (setting [8]), 92% (active); in assay [1] (at 50.0 µM), 13.6%; in assay [2] (setting [7]), 8%; in assay [2] (setting [8]) it was 96% (active); in assay [2] (at 50.0 µM), 78.3% (active). Moreover, the growth inhibition is -5% in assay [3] (setting [7]); 93% (active) in assay [3] (setting [8]); 79.2% (active) in assay [3] (at 50.0 µM); -3% in assay [4] (setting [7]); 27% in assay [4] (setting [8]); -72% in assay [4] (at 50.0 µM). Also, the growth inhibition in assay [5] (setting [7]) is 11%; in assay [5] (setting [8]) it was 82% (active); in assay [5] (at 50.0 µM) it was 72.3% (active); in assay [6] (setting [7]) it was 26%; in assay [6] (setting [8]), 97% (active); in assay [6] (at 50.0 µM), 68.9%.
In the case of `CCCCCCCCCCCCCC(=O)CBr`, the growth inhibition in assay [1] (setting [7]) is 11%; in assay [1] (setting [8]) it was 84% (active); in assay [1] (at 50.0 µM), 87.5% (active); in assay [2] (setting [7]) it was 4%; in assay [2] (setting [8]), 85% (active); in assay [2] (at 50.0 µM) it was 80.1% (active). Also, the growth inhibition was 35% in assay [3] (setting [7]); 99% (active) in assay [3] (setting [8]); 84.5% (active) in assay [3] (at 50.0 µM); 2% in assay [4] (setting [7]); 68% in assay [4] (setting [8]); 66.2% in assay [4] (at 50.0 µM). Further, the growth inhibition is 9% in assay [5] (setting [7]); 98% (active) in assay [5] (setting [8]); 85.8% (active) in assay [5] (at 50.0 µM); 5% in assay [6] (setting [7]); 90% (active) in assay [6] (setting [8]); 81.1% (active) in assay [6] (at 50.0 µM).
Take `C=C1CC[C@H]2C(C)=CC[C@@H]3[C@H](OC(=O)[C@H]3CN3CCN(c4ccc(C)c([N+](=O)[O-])c4)CC3)[C@@H]12`: the growth inhibition in assay [1] (setting [7]) was 29%; in assay [1] (setting [8]), 65%; in assay [1] (at 50.0 µM) it was 69%; in assay [2] (setting [7]), 30%; in assay [2] (setting [8]), 40%; in assay [2] (at 50.0 µM), 66.2%. The growth inhibition in assay [3] (setting [7]) is 52%; in assay [3] (setting [8]), 76% (active); in assay [3] (at 50.0 µM), 79.6% (active); in assay [4] (setting [7]), 48%; in assay [4] (setting [8]) it was 60%; in assay [4] (at 50.0 µM) it was 63%. Further, the growth inhibition is 52% in assay [5] (setting [7]); 71% (active) in assay [5] (setting [8]); 69.8% in assay [5] (at 50.0 µM); 42% in assay [6] (setting [7]); 72% (active) in assay [6] (setting [8]); 47.8% in assay [6] (at 50.0 µM).
Take `O=Cc1c(O)ccc2ccccc12.[Cu+2]`: the growth inhibition in assay [1] (setting [7]) was -27%; in assay [1] (setting [8]), 95% (active); in assay [1] (at 50.0 µM), 99.3% (active); in assay [2] (setting [7]), -2%; in assay [2] (setting [8]), 47%; in assay [2] (at 50.0 µM), 99.2% (active). The growth inhibition in assay [3] (setting [7]) was -7%; in assay [3] (setting [8]), 97% (active); in assay [3] (at 50.0 µM) it was 99.2% (active); in assay [4] (setting [7]), -19%; in assay [4] (setting [8]), 42%; in assay [4] (at 50.0 µM) it was 99% (active). For the same molecule, the growth inhibition is -54% in assay [5] (setting [7]); 94% (active) in assay [5] (setting [8]); 98.8% (active) in assay [5] (at 50.0 µM); -14% in assay [6] (setting [7]); 97% (active) in assay [6] (setting [8]); 99.2% (active) in assay [6] (at 50.0 µM).
As to `CCOC(=O)c1csc(=S)[nH]1`, the growth inhibition in assay [1] (setting [7]) was 2%; in assay [1] (setting [8]) it was 83% (active); in assay [1] (at 50.0 µM) it was 76.8% (active); in assay [2] (setting [7]) it was 2%; in assay [2] (setting [8]), 32%; in assay [2] (at 50.0 µM) it was 80.2% (active). The growth inhibition was -16% in assay [3] (setting [7]); 95% (active) in assay [3] (setting [8]); 74.5% (active) in assay [3] (at 50.0 µM); 5% in assay [4] (setting [7]); 46% in assay [4] (setting [8]); -12.1% in assay [4] (at 50.0 µM). Moreover, the growth inhibition is -6% in assay [5] (setting [7]); 86% (active) in assay [5] (setting [8]); 47% in assay [5] (at 50.0 µM); 15% in assay [6] (setting [7]); 96% (active) in assay [6] (setting [8]); 35.9% in assay [6] (at 50.0 µM).
`CCc1c(O)sc2c(c1=O)C(=NCC(C)C)CC(C)(C)N2`: the growth inhibition in assay [1] (setting [7]) was -5%; in assay [1] (setting [8]) it was 5%; in assay [1] (at 50.0 µM) it was 40.3%; in assay [2] (setting [7]), 15%; in assay [2] (setting [8]), 34%; in assay [2] (at 50.0 µM), 24.1%. Also, the growth inhibition in assay [3] (setting [7]) is 9%; in assay [3] (setting [8]), -4%; in assay [3] (at 50.0 µM) it was 34.1%; in assay [4] (setting [7]), -14%; in assay [4] (setting [8]) it was -7%; in assay [4] (at 50.0 µM), 27.4%. The growth inhibition was 2% in assay [5] (setting [7]); 4% in assay [5] (setting [8]); 10.8% in assay [5] (at 50.0 µM); -12% in assay [6] (setting [7]); -6% in assay [6] (setting [8]); 53.9% in assay [6] (at 50.0 µM).
